Experimental data taken from ChEMBL document CHEMBL1157539, “Thousands of chemical starting points for antimalarial lead identification” (Nature, 2010).

Experiments:
Type in all cases: functional
Plasmodium falciparum [1] = assay: GSK_TCMDC: Inhibition of Plasmodium falciparum 3D7 in whole red blood cells, using parasite LDH activity as an index of growth. Test compounds present at 2uM
Plasmodium falciparum [2] = assay: GSK_TCMDC: Inhibition of Plasmodium falciparum Dd2 in whole red blood cells, using parasite LDH activity as an index of growth. Test compounds present at 2uM
HepG2 = assay: GSK_TCMDC: Percent inhibition of human HepG2 cell line. Test compounds present at 10uM.

SMILES	Inhibition (Plasmodium falciparum [1]) [%]	Inhibition (Plasmodium falciparum [2]) [%]	Inhibition (HepG2) [%]
Cc1cccc(C(=O)NC(NC(=S)Nc2ccc([N+](=O)[O-])cc2)C(Cl)(Cl)Cl)c1 (configuration not stated)	96	66	14
CCc1sc(CN(CCCNc2cc(=O)c3ccccc3[nH]2)Cc2sc(CC)c(Br)c2-c2ccsc2)c(-c2ccsc2)c1Br.Cl	99	98	10
c1ccc2c(CNc3nc(NCC4CCCCC4)nc4[nH]cnc34)cccc2c1	89	44	0
CC(=O)Nc1ccc(OCCCN(Cc2ccccc2OC(F)(F)F)c2ccc(C(F)(F)F)c(C#N)c2)c(Cl)c1	91	80	5
CC(C)CNC(=O)c1cncc(-c2ccc(CN(C)C3CCN(C)CC3)cc2)c1.O=C(O)C(F)(F)F	100	84	15
Cc1[nH]c(C)c(-c2ccc(OCc3ccc(F)cc3)cc2)c(=O)c1Cl	95	96	0
Cc1cc(NC(=O)c2ccco2)ccc1OC1CCN(Cc2ccccc2)CC1.O=C(O)C(F)(F)F	93	95	3
O=C(/C=C/c1ccc(Cl)c(Cl)c1)NCCCCCCN1CCN(C(=O)Nc2cc(F)cc(F)c2)CC1	86	0	23
COCCN1CCN(Cc2ccc(-c3ccc(-c4nc5cccc(C)c5[nH]4)s3)cc2)CC1.O=C(O)C(F)(F)F	95	52	32
CCN(CC)CCNc1ccnc2[nH]c3ccc(Cl)cc3c12	100	92	3
O=C(O)C(F)(F)F.OCCN1CCN(Cc2ccc(-c3cccc(-c4nc5ccccc5[nH]4)c3)cc2)CC1	96	16	32
CCCN(CCC)C(=O)c1cc(-c2cccc(C)c2)nc2ccccc12	86	59	17
CCN(CC)CCCC(C)Nc1c2ccccc2nc2c1ccc1ccccc12.Cl (configuration not stated)	96	34	18
CC1CN(Cc2cccc(F)c2)CCN1c1ccc(NC(=O)c2cccs2)cc1.O=C(O)C(F)(F)F (configuration not stated)	96	96	0
CC(C)CCN1C(=O)C(NC(=O)Oc2ccccc2)C(=O)N(CC23CC4CC(CC(C4)C2)C3)c2ccccc21 (configuration not stated)	95	4	3
CCCC(C(CC1CCC(C)CC1)C(=O)NC(CCCNc1ncccn1)C(=O)Nc1nccs1)N(O)C=O (configuration not stated)	98	98	10
COc1ccc2nc(-c3ccccc3)cc(N/N=C/c3ccc([N+](=O)[O-])o3)c2c1	100	99	90
COc1ccc(-c2cccc(NC(=O)c3ccc(Cl)cc3)c2)cc1CN1CCC(O)CC1.O=C(O)C(F)(F)F	100	43	51
CCc1c[nH]c2c(N3CCCC3=O)cc(C(=O)N[C@@H](Cc3ccccc3)[C@H](O)CNC(C)(C)c3cccc(C(F)(F)F)c3)cc12.O=CO	98	99	10
CCNc1cc(C(=O)N[C@@H](Cc2ccccc2)[C@H](O)CN[C@@H](C)c2cccc(OC)c2)cc(N2CCCC2=O)c1.O=CO	95	65	5

SMILES	Inhibition (Plasmodium falciparum [1]) [%]	Inhibition (Plasmodium falciparum [2]) [%]	Inhibition (HepG2) [%]
Cc1nc(Nc2cc(Cl)ccc2O)nc(Nc2cc(Cl)ccc2O)c1[N+](=O)[O-]	98	83	0
O=C(Nc1cc(Cl)ccc1-n1cncn1)C1(c2ccccc2)CC1	98	91	3
CN(C)c1ccc(NC(=O)Nc2ccnc3ccc(Br)cc23)cc1.Cl	91	21	0
O=C(Nc1ccc(-c2ccccc2)cc1)Nc1cccc(Cn2nc(Cl)c(N3CCCNCC3)cc2=O)c1.O=C(O)C(F)(F)F	100	37	13
CC(CN1CCN(C)CC1)C(=O)Nc1ccc(-c2cccc(-c3nc4cc(C(F)(F)F)ccc4[nH]3)c2)cc1 (configuration not stated)	99	96	16
COc1cc(Nc2ncc3c(C)nc(-c4cc5ccccc5[nH]4)n3n2)cc(OC)c1OC	91	65	19
CN(C)Cc1cccc(-c2cnc(N)c(-c3nc4cc(S(C)(=O)=O)ccc4[nH]3)c2)c1.O=C(O)C(F)(F)F	100	61	27
CCCC(C)Nc1nc(C)cc(N[C@@H](Cc2ccccc2)C(=O)NCc2ccc(C)cc2)n1.O=C(O)C(F)(F)F (some centres not stated)	100	93	22
Cc1cccc(CN2CCN(c3ncc(C(=O)NC4CC4)cc3Cl)CC2)c1.O=C(O)C(F)(F)F	84	73	2
O=C(/C=C/c1ccc(Cl)c(Cl)c1)NCCCCCN1CCC(NC(=O)Nc2ccc(Oc3ccccc3)cc2)C1 (configuration not stated)	99	6	35
COC(=O)c1cccc(CNCc2ccc(-c3ccc(-c4nc5cccc(C)c5[nH]4)s3)cc2)c1.O=C(O)C(F)(F)F	100	64	3
O=C(O)C(F)(F)F.O=S(=O)(NCCN1CCCC1)c1ccc(-c2cccc(CNCc3ccc(F)cc3)c2)cc1F	97	36	43
Nc1ccc(-c2nc3cc(-c4ccc5[nH]c(-c6ccc(N)cc6)nc5c4)ccc3[nH]2)cc1	100	96	45
O=C(CN1CCC(NCc2cnc(-c3ccc(Cl)cc3)[nH]2)CC1)N1CCc2ccccc21	100	5	11
CN1CCCN(Cc2cccc(-c3ccc(NC(=O)c4cccc(Cl)c4)cc3)c2)CC1.O=C(O)C(F)(F)F	90	10	34
CC(C)(CNC(=O)C1CCN(CCOCc2ccccc2)CC1)c1nc(-c2ccc(Cl)c(O)c2)c(-c2ccncc2)[nH]1.Cl	100	18	11
Cc1ccc(NC(=O)N2CCC(n3c(-c4ccccc4)nc4cccnc43)CC2)cc1F	96	85	23
Cc1cc(-c2ccc(NC(=O)N3CCc4cc(Br)c(N5CCN(C)CC5)cc43)cc2)cc(C)n1	92	4	29
COc1ccc2nccc([C@@H](O)CN3CCC(NCC(O)Cc4ccccc4)CC3)c2c1.O=C(O)C(=O)O (some centres not stated)	98	6	5
CC(C)CCNC(=N)Nc1ccc(OCCCOc2ccc(NC(=N)NCCC(C)C)cc2)cc1	100	95	0

SMILES	Inhibition (Plasmodium falciparum [1]) [%]	Inhibition (Plasmodium falciparum [2]) [%]	Inhibition (HepG2) [%]
O=C(O)C(F)(F)F.c1cc(CN2CCN(CCN3CCOCC3)CC2)cc(-c2cccc(-c3nc4ccccc4[nH]3)c2)c1	100	100	29
CC(C)CCN1CCCN(Cc2ccc(C(=O)Nc3ccc(F)c(F)c3)cc2)CC1.O=C(O)C(F)(F)F	88	27	36
Br.CCC(C)c1cccc(C(C)CC)c1OCCCON1C(N)=NC(N)=NC1(C)C (configuration not stated)	91	98	51
Cn1nc(C(F)(F)F)c(-c2ccc(Br)cc2)c1NC(=O)Nc1ccc(F)cc1F	99	99	16
Cl.O=c1cc(NCCCNCc2ccc(Cl)c(Cl)c2)[nH]c2ccc(C(F)(F)F)cc12	100	68	10
COc1ccc(CNCc2ccc(-c3ccc(-c4nc5ccccc5[nH]4)cc3)cc2)cc1.O=C(O)C(F)(F)F	100	89	63
CCN(Cc1ccccc1)C1CCN(Cc2cc(Br)ccc2O)CC1.O=C(O)C(=O)O	97	97	6
O=C(CCN(Cc1ccco1)c1nc(-c2ccc(F)cc2)nc2ccccc12)NC1CC1	94	54	0
CC1(C)[C@H]2CC[C@@H](CNc3nc(NCC(=O)Nc4ccc5ccccc5c4)nc(N4CCC(N5CCCC5)CC4)n3)[C@@H]1C2	93	20	6
CN(C)CCNC(=O)c1ccc2c(c1)n(C1CCN(S(=O)(=O)c3ccc(-c4ccccc4)cc3)CC1)c(=O)n2CC1CCCCC1	100	66	47
CC(=O)COc1c(C2CCN(CCCCNC(=O)c3ccc(-c4ccc(C(F)(F)F)cc4)cc3)CC2)ccc2c1CCCC2	99	53	100
COc1ccc(CCc2ccc(-c3c(C)[nH]c(C)c(Cl)c3=O)cc2)cc1	98	97	0
O=C(c1ccc2ccccc2n1)N1CCCc2cc(Br)ccc21	97	74	19
CC1CN(C(=O)c2sc3ccccc3c2Cl)CC(C)O1 (configuration not stated)	100	98	0
Oc1ccc2ccccc2c1CNCC1CCCCC1	98	93	0
COc1ccc(-c2ccc(NC(=O)c3ccc(C#N)cc3)cc2)cc1CN1CCC(O)CC1.O=C(O)C(F)(F)F	94	28	24
Cc1ccc(NC(=O)c2ccc3ncccc3c2)cc1OC1CCN(CCC(C)C)C1.O=C(O)C(F)(F)F (configuration not stated)	98	62	5
Cl.O=C(NC1CCC(CCN2Cc3ccc(Br)cc3C2)CC1)c1cccc(-c2cccnc2)c1 (configuration not stated)	99	73	14
Cc1ccc(CCC(C)NCC(O)c2cccc(Cl)c2)cc1 (configuration not stated)	97	97	2
